# The supplement of paper PMC6555819
# How the values were obtained:
# Assay in all cases: PBM binding z-score (relative to random genomic background probes); higher = stronger binding; sequences stand for … in GC…GCGATTGACAGCGTAGAATGAAGG
# [1] = tested on: PPARg:RXRa DBDmut IVT, anti-RXR (DBD mutation: RXRa K156A/R161A, NR concentration 270 nM, RXRa partner concentration 90 nM)
# Method in brief: (§1)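 Random background probes are the reference for binding z-scores. These scores derive from regression-normalized fluorescence on custom Agilent 4×180K protein-binding microarrays incubated 1 h with ligand-free nuclear receptor dimers. Binding was detected with antibodies against each partner (one per run).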
# [2] = tested on: PPARg:RXRa IVT, anti-PPARg (NR concentration 270 nM, RXRa partner concentration 90 nM)
# Method in brief: as §1
# [3] = tested on: PPARg DBDmut:RXRa IVT, anti-PPARg (DBD mutation: PPARg1 K132A/R137A, NR concentration 270 nM, RXRa partner concentration 90 nM)
# Method in brief: as §1
# [4] = tested on: PPARg DBDmut IVT, anti-PPARg (DBD mutation: PPARg1 K132A/R137A, NR concentration 270 nM)
# Method in brief: as §1
# [5] = tested on: PPARg homodimer (NR concentration 180 nM)
# Method in brief: as §1
# [6] = tested on: PXR:RXRa (NR concentration 270 nM, RXRa partner concentration 90 nM)
# Method in brief: as §1
# [7] = tested on: PXR homodimer (NR concentration 270 nM)
# Method in brief: as §1
# [8] = tested on: RARa:RXR (NR concentration 270 nM, RXRa partner concentration 90 nM)
# Method in brief: as §1
# [9] = tested on: RARa homodimer (NR concentration 270 nM)
# Method in brief: as §1
# [10] = tested on: RARb:RXRa (NR concentration 270 nM, RXRa partner concentration 90 nM)
# Method in brief: as §1
# [11] = tested on: RARb homodimer (NR concentration 270 nM)
# Method in brief: as §1
# [12] = tested on: RARg:RXRa (NR concentration 270 nM, RXRa partner concentration 90 nM)
# Method in brief: as §1
# [13] = tested on: RARg homodimer (NR concentration 270 nM)
# Method in brief: as §1
# [14] = tested on: RXRa DBDmut IVT, anti-RXR (DBD mutation: RXRa K156A/R161A, NR concentration 90 nM)
# Method in brief: as §1
# [15] = tested on: RXRa homodimer (NR concentration 180 nM)
# Method in brief: as §1
# [16] = tested on: THRa:RXRa (NR concentration 90 nM, RXRa partner concentration 90 nM)
# Method in brief: as §1
# [17] = tested on: THRa homodimer (NR concentration 90 nM)
# Method in brief: as §1
# [18] = tested on: VDR homodimer (NR concentration 270 nM)
# Method in brief: as §1
Sequence,PBM binding z-score [1],PBM binding z-score [2],PBM binding z-score [3],PBM binding z-score [4],PBM binding z-score [5],PBM binding z-score [6],PBM binding z-score [7],PBM binding z-score [8],PBM binding z-score [9],PBM binding z-score [10],PBM binding z-score [11],PBM binding z-score [12],PBM binding z-score [13],PBM binding z-score [14],PBM binding z-score [15],PBM binding z-score [16],PBM binding z-score [17],PBM binding z-score [18]
TTACCAAGGTGAGCTGAGGTCGTTGACCCAACTC,0.928,2.03,0.277,-0.41,0.266,5.01,0.193,2.57,-0.539,1.91,2,1.58,0.471,0.101,2.03,4.79,2.16,1.65
TCAGACAGGTGAAGGTAACTCTGGTACGCAGTCG,2.58,0.996,0.246,-0.784,0.246,0.678,0.0805,0.872,0.122,1.07,0.721,0.492,0.535,1.03,0.951,1.01,0.16,0.154
ACTATTAGTTGAGACGGGGGCAACCGATAGGTTG,1.48,3.27,5.1,7.99,1.63,2.63,0.549,2.25,0.997,1.94,1.92,2.03,1.77,1.55,1.42,3.01,1.12,1.98
CCTAGCTGGCCAATCTGGGTCACTCAAGGCTTGA,3.93,4.25,-0.85,-1.11,-0.162,0.708,-0.934,1.02,-1.02,1.09,1.72,0.659,0.818,-0.0999,0.716,2.69,0.234,-0.441
AGTCAAAGTTCATCTAGATAACGTAAGATATGCT,0.216,2.84,1.25,1.73,2.62,5,4.36,3.39,1.59,4.9,3.87,5.31,5.67,4.57,4.56,1.99,-0.582,4.4
AGAACGAGGGCACGCTGAGTCGATAGCAGAGTAG,4.27,3.81,0.34,0.0245,-0.314,0.266,-0.486,0.489,-0.608,2.42,1.02,1.92,2.12,1.87,1.29,1.72,-0.22,0.912
ACCGACAGGTGATGAAGGTAACTCAGGCTATCAT,0.339,0.157,0.484,0.654,0.0692,-0.165,-0.395,0.291,0.18,0.0834,0.0533,0.16,0.23,-0.271,0.299,0.649,-0.149,-0.217
CCGACTGGGGCCAAGGTTACCATACTCAGTACGA,0.261,1.58,-1.03,-0.715,0.238,0.644,0.142,1.14,-0.0443,1.77,1.87,0.875,1.17,0.424,1.12,1.88,1.07,0.551
GCGGCTGGGGCATCAGCAGGTTACCATAACTTAA,-0.444,0.118,-1.33,-0.84,0.149,0.178,-0.595,0.635,-0.988,0.966,1.16,0.705,0.632,-0.632,0.166,1.01,-0.483,-0.207
ATCTCGAGGTAAAGATAGTTCAGTGAATGCAAAT,-0.0258,0.54,0.0992,0.266,0.0262,2.22,0.66,0.499,-0.0875,0.896,0.904,0.819,0.829,-0.272,0.518,1.5,-0.16,0.272
TATATAGGGTCAAAGGCCAGAGTACGAATGTCGA,3.56,5.37,1.12,1.69,2,4.21,0.472,5.56,0.52,4.49,3.73,5.52,5.07,3.21,6.74,3.92,1.41,2.45
TTACCAAGGTGAGCTGAGTTCGTTGATCCAACTC,1.27,1.51,-0.265,-0.637,-0.679,5.28,2.22,0.594,-0.779,1.04,0.421,0.2,0.307,0.458,0.157,2.71,0.173,3.63
GGAACGAAGGCATTCGAGTTGATAGCATGGCGAT,-0.318,-0.69,-0.596,-0.862,-1.41,-0.315,-0.602,-0.623,-0.628,-0.659,-0.976,-0.479,-0.164,-0.552,-0.562,0.655,-1.68,-0.0499
TCACACAGGTGAAGGTAACTCAGGTACGCAGTCG,2.55,1.69,0.51,-0.435,-0.0155,0.559,-0.0288,0.898,0.414,1.15,0.561,0.746,0.701,0.879,1.18,1.4,0.16,0.257
CAAACTAGTTCAAGGTCAAAGTCGGTTTGTGCCA,2.12,3.26,0.529,-0.205,3.85,5.23,3.52,5.1,0.936,4.34,4.53,4.97,4.53,3.32,4.79,4.05,4.02,4.9
CCTTACGGGTCACGAGGTTATAGTACGACGAGCG,4.32,5.17,1.09,0.529,2.24,4.61,0.539,6.16,1.16,4.59,3.95,6.29,6,1.55,7.51,3.87,1.19,2.14
CCGAGTAGGTTATGGCGCATTCAGGCAACGGTGA,3.17,1.71,-0.391,-0.415,0.648,-0.289,-0.0371,0.131,0.249,0.551,0.598,0.0806,0.1,-0.0161,0.365,0.169,0.321,-0.2
GATACAGGGTCAAGGGCAGAGTACGCGTATTGAT,2.9,4.2,0.998,0.413,2.15,4.01,0.827,4.22,0.496,4.77,3.91,5.63,5.26,2.38,6.19,3.7,1.49,3.28
ACTAGCAGGCCAAGATTGGGTCACTCAAACAAAG,0.594,1.6,-0.903,-0.363,0.0638,0.192,-0.441,0.988,-0.597,1.47,1.97,1.63,1.37,-0.534,0.621,1.84,0.533,0.0162
TCTCGGAGGACACGAAAGGTCCGAGCTCGACATC,1.48,-0.219,-0.586,-0.37,-0.226,0.0287,-0.785,0.412,-1.1,1.47,0.997,0.805,1.35,0.605,0.384,1.62,0.526,0.0895
TCTGCTAGGTCAGTTGGTCAGCTATCGAGCTGCC,2.46,3.27,0.301,0.371,0.0545,0.289,-0.818,0.544,-1.27,3.39,2.69,2.62,3.33,0.537,0.914,1.2,0.162,-0.608
ATCTCTAGGTAAAGTTCAGTGACAGATCGATAGA,2.61,2.57,1.53,2.1,2.05,2.12,2.52,1.43,2.08,2.75,2.63,1.99,2.63,1.51,1.39,1.31,0.436,2.61
CAAACTAGGTCAAGAGATCAAAGTCCGCTTCCCG,8.62,8.28,2.03,2.4,2.15,1.51,0.0869,2.57,0.821,3.92,3.07,4.48,4.39,1.59,3.3,2.63,0.798,0.64
TCTAGCAGGCCAGATGGTCACTCAAGAGGTACGG,0.614,-0.0638,-0.764,-0.948,-0.88,-0.46,-0.899,-0.205,-1.39,0.242,0.18,0.0724,0.0188,-0.141,-0.0633,-0.597,-0.77,-1.21
TCTTGTAGATCAACAGGAAGTTAAGAAAGATCGA,1.64,0.249,0.464,0.377,-0.378,-0.183,-0.761,-0.00111,0.174,-0.318,-0.828,-0.328,-0.339,0.508,-0.0187,-0.307,-1.05,-0.551
CGTCCCAGGTCAGAGAGGTCAGTGAATGCCGAGT,1.78,2.54,-0.171,-0.892,3.01,5.38,10.2,4.83,0.426,4.48,4.89,5.03,5.73,1.72,4.33,4.24,2.92,4.31
CCTAGCAGTCCAATCTGGGTCACTCAAGGCTTGA,3.55,4.58,-0.524,-0.84,0.738,1.04,-0.0331,1.58,-0.751,1.17,2.02,0.766,0.694,0.516,0.768,2.86,0.629,0.187
AGAATGAAGTTACCAAAGATCAGGGAAACGCTTG,-0.595,-0.423,0.443,0.266,-0.127,-0.206,-0.375,-0.000481,-0.214,-0.335,-0.995,0.125,0.206,-0.628,0.402,-0.228,-1.02,-0.257
GCGACTGGGGCAGCAGCAGGTTACCATAACTTAA,3.5,2.23,-1.15,-0.983,-0.687,-0.502,-0.939,-0.19,-0.8,0.608,0.746,0.167,0.234,-0.331,-0.00155,0.651,-0.162,-0.595
